Source: PubChem (several laboratories)
Rows were chosen to be rich in hits. Some 2.2% of all compounds tested hit in one or more screens of this group.
TMEM16A inh: inhibitors of mouse TMEM16A calcium-activated chloride channel; normalized B-score (activity score, 25-100; higher = stronger inhibition) at 10 µM; Q8BHY3; 1.2% of 310,000 active; HEK293 TMEM16A/YFP iodide influx fluorescence, ionomycin;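 active = ratio plate-corrected score three or more library SD toward inhibition, starting fluorescence score within five deviations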;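 note: score derived from kinetic fluorescence span divided by baseline fluorescence per well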
NOD2 RIPK2 PPI: inhibitors of human NOD2-RIPK2 interaction; inhibition, % at 4.98 µM; CHO BLA complementation NOD2-RIPK2, CCF4 ratio; 0.38% of 360,000 active; O43353; AID 624267; in the data active = inhibition above about 21%
GRK2 aptamer HTS: human GRK2 inhibition via aptamer displacement; 0.59% of 330,000 active; bead flow cytometry, FAM-aptamer displacement from GRK2; inhibition of aptamer binding, % at 10 µM; P25098;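 active = inhibition of aptamer binding above 40%, roughly 3 SD of noise, on plates passing a quality check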;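 note: median bead fluorescence of bound FAM aptamer so fluorescent compounds give negative values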
TLR9-MyD88 inh: TLR9-MyD88 interaction inhibition; AID 504734; Q9NR96+Q99836; 0.21% of 340,000 active; inhibition, % at 4.98 µM; CHO BLA complementation TLR9-MyD88, CCF4 FRET ratio;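 active = inhibition above the mean over all tested compounds plus 3 SD, cut at about 21% in these data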
ANO1 activ: activates or potentiates the mouse TMEM16A chloride channel; 0.3% of 340,000 active; B-score at 10 µM; HEK293 TMEM16A/YFP-H148Q/I152L, iodide quench fluorescence; stronger effect = lower value; AID 623877; Q8BHY3;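 active = fluorescence-ratio B-score plate-corrected deviation score at least 3 library SD below zero, with starting fluorescence score within 5 deviations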;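 note: channel opened by trigger with iodide after compound preincubation; score built on the fluorescence ratio of max minus min over baseline; more negative score means more quench and so TMEM16A activation or potentiation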
NOD2 RIPK2 conf: NOD2-RIPK2 interaction inhibition confirmed. shares compounds with NOD2 RIPK2 PPI. CHO cells, NOD2-RIPK2 BLA complementation, CCF4 FRET. inhibition, % at 4.98 µM. 70% of 1,200 active;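 active = mean inhibition across replicates above a set limit taken from the earlier primary screen, cut at about 21% in these data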
BLA counter: NOD2-RIPK2 counterscreen BLA reporter activity; 57% of 1,200 active; CHO BLA reporter, CCF4 FRET ratio; inhibition, % at 4.98 µM; shares compounds with NOD2 RIPK2 PPI;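 active = mean inhibition above the low-control mean inhibition plus three low-control SD, cut at about 11% in these data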
Large screens that a line does not name were inactive (follow-up assays come after a bar, where shown).

CCOC(=O)[C@]12Cc3cc(N(C)C)ccc3[C@H]1N(Cc1ccccc1)C(=O)c1ccccc12	NOD2 RIPK2 PPI 23 (no result: TMEM16A inh, GRK2 aptamer HTS) | NOD2 RIPK2 conf inactive | BLA counter inactive
CS(=O)(=O)c1ccc(C2=C(CNC(=O)c3nccs3)[C@H]3CC[C@@H](C2)N3Cc2ccccc2)cc1	none (no result: TMEM16A inh, GRK2 aptamer HTS, ANO1 activ)
CC1CCOC(=O)C=CC=CC(=O)OC2CC3OC4C5OC5(C)C(O)CC4(COC(=O)C1O)C2(C)C31CO1 (stereo not given)	NOD2 RIPK2 PPI 28 (no result: TMEM16A inh, GRK2 aptamer HTS) | NOD2 RIPK2 conf 21 | BLA counter inactive
CC1CC(C)(O)CC(C(O)CC2CC(=O)NC(=O)C2)C1=O (stereo not given)	NOD2 RIPK2 PPI 21 (no result: TMEM16A inh, GRK2 aptamer HTS) | NOD2 RIPK2 conf 25 | BLA counter inactive
CC1=CC2OC3CC4OC(=O)C=CC=CC(C(C)O)OCC(O)C5(C)OC5C(=O)OCC2(CC1O)C4(C)C31CO1 (stereo not given)	NOD2 RIPK2 PPI 29 (no result: TMEM16A inh, GRK2 aptamer HTS) | NOD2 RIPK2 conf inactive | BLA counter inactive
CCCCCN1C(=O)c2cc(OC)ccc2[C@@]2(C(=O)OCC)Cc3cc(OC)ccc3[C@@H]12	none (no result: TMEM16A inh, GRK2 aptamer HTS, TLR9-MyD88 inh, ANO1 activ)
CC(=O)OC1CCC2(C)C(CCC3C4CC(N5CC5)C(C(C)=O)C4(C)CC(=O)C32)C1 (stereo not given)	none (no result: TMEM16A inh, GRK2 aptamer HTS)
COc1cc(/C=C/[N+](=O)[O-])ccc1OC(=O)c1cccnc1	NOD2 RIPK2 PPI 22 | NOD2 RIPK2 conf 86 | BLA counter inactive
CC(=O)OC1CC2OC3C=C(C)CCC3(C)C1(C)C21CO1 (stereo not given)	NOD2 RIPK2 PPI 25 (no result: TMEM16A inh, GRK2 aptamer HTS, TLR9-MyD88 inh, ANO1 activ) | NOD2 RIPK2 conf 27 | BLA counter inactive
CC1CCN(C(CC(=O)c2ccccc2)C(=O)c2ccccc2)CC1 (stereo not given)	NOD2 RIPK2 PPI 28 (no result: TMEM16A inh, GRK2 aptamer HTS) | NOD2 RIPK2 conf inactive | BLA counter inactive
C[C@@H]([C@@H](O)c1ccccc1)N(C)C(=O)Cc1ccccc1	none
CC1=CC2OC3CC4OC(=O)C=CC=CC(=O)OCCC(C)C(O)C(=O)OCC2(CC1)C4(C)C31CO1 (stereo not given)	NOD2 RIPK2 PPI 23 (no result: TMEM16A inh, GRK2 aptamer HTS) | NOD2 RIPK2 conf inactive | BLA counter inactive
CC1=C(C)CC2(C(=O)NC(=S)NC2=O)C(C)C1 (stereo not given)	none (no result: TMEM16A inh, GRK2 aptamer HTS)
O=C1NCN(c2ccccc2)C12CCN(C(c1ccnc3ccccc13)c1nnnn1C1CCCCC1)CC2 (stereo not given)	none (no result: TMEM16A inh, GRK2 aptamer HTS, TLR9-MyD88 inh, ANO1 activ)
CN(C)CC(C(=O)Cc1ccccc1)c1ccccc1 (stereo not given)	NOD2 RIPK2 PPI 57 (no result: TMEM16A inh, GRK2 aptamer HTS) | NOD2 RIPK2 conf inactive | BLA counter inactive
CCOC(=O)[C@]12Cc3c(cc(OC)c(OC)c3OC)[C@H]1N(C1CCCCC1)C(=O)c1ccccc12	NOD2 RIPK2 PPI 28 (no result: TMEM16A inh, GRK2 aptamer HTS, TLR9-MyD88 inh, ANO1 activ) | NOD2 RIPK2 conf 71 | BLA counter inactive
CC=CC(C)=CC(C)C(=O)CC(O)CC1CC(=O)NC(=O)C1 (stereo not given)	none (no result: TMEM16A inh, GRK2 aptamer HTS, ANO1 activ)
O=C(COC(=O)c1cc(Br)cc(Br)c1O)NC12CC3CC(CC(C3)C1)C2	none (no result: TMEM16A inh, GRK2 aptamer HTS, TLR9-MyD88 inh, ANO1 activ)
CC(C)(OOC1(c2ccccc2)NC(=O)c2ccccc21)c1ccccc1 (stereo not given)	none (no result: TMEM16A inh, GRK2 aptamer HTS, TLR9-MyD88 inh, ANO1 activ)
CC(=O)O[C@H]1C[C@@H]2OC3C=C(C)CCC3(C)[C@@]1(C)[C@@]21CO1 (stereo not given in full)	NOD2 RIPK2 PPI 24 (no result: TMEM16A inh, GRK2 aptamer HTS) | NOD2 RIPK2 conf 28 | BLA counter inactive
